Measured values: PubChem BioAssay (NCATS)
Activity calls are given as the source filed them. Calls follow the shape of the dose curve; as a rule, active = well fitted activation curve with a large enough effect; inconclusive = small, poorly fitted or top-dose-only effect; inactive = no such curve, though single readings can be large or run the other way.

Molecular target: Parathyroid hormone/parathyroid hormone-related peptide receptor (Homo sapiens) (UniProt Q03431)
Assay: qHTS for PTHR1 Agonists: Optimization Screen against the NCGC LOPAC library (AID 1347079); as to activation: 0% is about no effect
Settings: HEK293 GP2 PTHR1 GloSensor cAMP luminescence, 1 h; series mostly up to 57.1 µM; activation: at the top concentration
Excerpt: The goal of the proposed studies is to discover new compounds that act as potent agonists on the parathyroid hormone receptor type-1 (PTHR1). The PTHR1 plays critical roles in maintaining blood calcium and phosphate levels, as well as in controlling bone remodeling. PTHR1 agonists could thus be useful for treating diseases such as hypoparathyroidism and osteoporosis. In the former disease, an agonist drug would help maintain normal blood calcium and phosphate levels under conditions of parathyroid hormone deficiency. In the latter disease, an agonist drug would stimulate new bone formation and thus reduce the risk of fracture, under conditions of bone fragility, as occurs in aging. We performed an optimization assay of the quantitative high-throughput screening (qHTS) for the parathyroid hormone receptor type-1 (PTHR1) against the NCGC LOPAC library collection of […] compounds using a unique HEK-293-derived cell line (GP2) that expresses the PTHR1 and a GloSensor cAMP reporter construct. Increase in signal (activation / agonist) is the desired outcome for compounds of interest. NIH Chemical Genomics Center [NCGC] NIH Molecular Libraries Probe Production Centers Network [MLPCN] MLPCN Grant: P01 DK011794 Assay Submitter (PI): Thomas Gardella PhD, Massachusetts General Hospital
Reagents / Controls: M-PTH (1-15) peptide hormone fragments was provided by the assay provider and was used as a control. Column 1 was treated with M-PTH titration (1:2 dilution) beginning with a final concentration of 10uM. Column 2 was treated with M-PTH final concentration of 10uM. Columns 3 and 4 were treated with DMSO only to assess background and noise signal. Assay Steps: Four microLiter of cells suspension was dispensed in a 1536-well assay plate at a final density of 3000 cells/well. The plates were incubated overnight, after which 4uL of 0.5mM of BloTium Luciferin plus 0.5mM IBMX was added. Next, the plate was incubated at 37C for 1hr before 23nL of compound (at various final concentrations from 40uM to 0.32uM) and control were added using a 1536-well array Kalypsys pin-tool. The treated plates were again incubated at 37C for another hour. Luminescence signal was obtained using the PerkinElmer ViewLux plate reader after 15min or room temperature incubation.
Potency is read from the fitted curve at half-maximal effect.

Parathyroid hormone/parathyroid hormone-related peptide receptor (Homo sapiens), sequence (Q03431 whole entry, looked up): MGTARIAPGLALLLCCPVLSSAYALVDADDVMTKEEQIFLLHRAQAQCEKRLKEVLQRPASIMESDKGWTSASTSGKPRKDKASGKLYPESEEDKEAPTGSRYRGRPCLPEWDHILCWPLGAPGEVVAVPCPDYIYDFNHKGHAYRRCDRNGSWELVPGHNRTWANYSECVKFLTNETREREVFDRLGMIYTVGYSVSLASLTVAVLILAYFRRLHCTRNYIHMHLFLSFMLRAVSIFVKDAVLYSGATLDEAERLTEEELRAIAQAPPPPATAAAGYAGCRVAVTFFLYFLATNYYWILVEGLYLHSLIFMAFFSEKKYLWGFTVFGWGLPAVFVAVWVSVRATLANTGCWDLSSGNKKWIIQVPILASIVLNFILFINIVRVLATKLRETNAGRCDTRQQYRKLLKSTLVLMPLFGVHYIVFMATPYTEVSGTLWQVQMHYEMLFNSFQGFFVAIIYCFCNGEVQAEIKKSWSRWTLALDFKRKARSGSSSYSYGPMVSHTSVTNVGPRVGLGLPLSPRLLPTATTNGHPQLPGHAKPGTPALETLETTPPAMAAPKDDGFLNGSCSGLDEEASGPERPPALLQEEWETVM

Row | Structure (SMILES) | activation | Potency
1 | N[C@@H](Cc1c[nH]c2ccccc12)C(=O)O | -24.3% (inactive) | –
2 | NCC(O)(CS(=O)(=O)O)c1ccc(Cl)cc1 (stereo not given) | -6.19% (inactive) | –
3 | O=C1C2C=CC=CC2=NC(=S)N1CCN1CCC(=C(c2ccc(F)cc2)c2ccc(F)cc2)CC1 (stereo not given) | 29.5% (inactive) | –
4 | COc1cc2c(CCNC(C)=O)c[nH]c2cc1O | -39.9% (inactive) | –
5 | CCN(c1nc(N)c(C(=O)N=C(N)N)nc1Cl)C(C)C | -17% (inactive) | –
6 | CNc1cc(NS(=O)(=O)c2ccc(N)cc2)nc(NC)n1 | 16.7% (inactive) | –
7 | COC(=O)C(C)(N)Cc1ccc(O)cc1 (stereo not given) | -34.2% (inactive) | –
8 | O=C(c1ccc2c(c1)OCCO2)N1CCCCC1 | -22.9% (inactive) | –
9 | O=C(O)C1=CCCN(CCON=C(c2ccccc2)c2ccccc2)C1 | 0.174% (inactive) | –
10 | O=c1[nH]c(=O)c2nc3ccccc3nc2[nH]1 | -4.75% (inactive) | –
11 | NC(C(=O)N[C@@H]1C(=O)N2C(C(=O)O)=C(Cl)CS[C@H]12)c1ccccc1 (stereo not given in full) | 6.11% (inactive) | –
12 | O=c1[nH]c(=S)[nH]c(-c2ccccc2)c1Cc1c(O)ccc2ccccc12 | 3.36% (inactive) | –
13 | N[C@@H](CS(=O)O)C(=O)O | -31.8% (inactive) | –
14 | NC1(C(=O)O)CCCCC1 | -19% (inactive) | –
15 | NCCCCN=C(N)N | -13.1% (inactive) | –
16 | O=c1ccc2c(OCCCCc3ccccc3)c3ccoc3cc2o1 | -1.05% (inactive) | –
17 | CN(C)CCC(c1ccc(Br)cc1)c1ccccn1 (stereo not given) | -8.9% (inactive) | –
18 | CC(=O)/C(C)=N/O | 48.7% (inactive) | –
19 | O=C(O)C1=CCCNC1 | -10.2% (inactive) | –
20 | Nc1nc2c(nc(Br)n2C2OC3COP(=O)(O)O[C@@H]3C2O)c(=O)[nH]1 (stereo not given in full) | 2.62% (inactive) | –

Row | Structure (SMILES) | activation | Potency
21 | N#Cc1cc2nc(O)c(O)nc2cc1[N+](=O)[O-] | 11.4% (inactive) | –
22 | C[C@@H](NCCc1ccc(O)cc1)[C@@H](O)c1ccc(O)cc1 | – | 2380 nM (active)
23 | Cc1nc(N=Nc2ccc(C(=O)O)cc2)c(COP(=O)(O)O)c(C=O)c1O | 14.9% (inactive) | –
24 | c1ccc(C(NCCNC(c2ccccc2)c2ccccc2)c2ccccc2)cc1 | -21.5% (inactive) | –
25 | N=C(N)c1ccc(OCCCCCOc2ccc(C(=N)N)cc2)cc1 (tested in a mixture with another compound) | -22.1% (inactive) | –
26 | c1ccc(C2CN3CCSC3=N2)cc1 (stereo not given) | 15.7% (inactive) | –
27 | N[C@H](C(=O)O)[C@H](Cc1ccccc1)C(=O)O | -11.6% (inactive) | –
28 | Cn1ccnc1 | 26.6% (inactive) | –
29 | O=C(O)/C=C/c1cnc[nH]1 | -25.9% (inactive) | –
30 | NC(N)=NC(N)=Nc1ccccc1 | -16.1% (inactive) | –
31 | CCCCCCC/C=C\CCCCCCCCC(=O)O | -7.46% (inactive) | –
32 | O=C(O)C1CCCNC1 (stereo not given) | -14.8% (inactive) | –
33 | N[C@H](C(=O)O)[C@H]1C[C@@H]1C(=O)O | -13.6% (inactive) | –
34 | CCSC(=N)N | 29.6% (inactive) | –
35 | NC(N)=N[C@@H](CCC(=O)O)C(=O)O | 10% (inactive) | –
36 | NC1CONC1=O (stereo not given) | -30.4% (inactive) | –
37 | CNC(=O)c1cc2c(cn1)[nH]c1ccccc12 | -30.1% (inactive) | –
38 | Cc1cccc(C(=O)NCN2CCN(c3ccccc3C#N)CC2)c1 | 36.1% (inactive) | –
39 | NOCC(=O)O | 37.4% (inactive) | –
40 | Nc1ccc(-c2nc3ccc(-c4nc5ccc(N)cc5[nH]4)cc3[nH]2)cc1 | -1.44% (inactive) | –
